# Source: PubChem (National Center for Advancing Translational Sciences (NCATS))
# This is one part of a sample in which hits are shown more often than they occur.
# HT1080-NT tox: kills 2HG-producing HT-1080-NT fibrosarcoma cells; 1.6% of 360,000 active; Potency, µM (titrated, usually from 46.1 µM), for inactives: top-dose activity, negative = less viability, actives largely listed as cytotoxic; AID 686970; HT-1080-NT fibrosarcoma viability, CellTiter-Glo ATP luminescence, 48 h;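 note: NT is the 2HG producing partner of a matched IDH1 knockdown line; potency is the fitted concentration of half-maximal effect; 0% = DMSO-treated cells and -100% = media-only wells without cells; nearly all actives have a fitted effect of over 55% in size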
#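 Viability of the 2HG-overproducing fibrosarcoma line after 48 hours of compound exposure at 37 degrees C was determined by luminescence with CellTiter-Glo, and concentration-effect curves were then fitted and categorized.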
# DT40 TDP1 no CPT: qHTS for Inhibitors of human tyrosyl-DNA phosphodiesterase 1 (TDP1): qHTS in cells in absence of CPT; Potency, µM (series often up to 46.2 µM), without a hit: at the highest dose activity change, negative = growth inhibition, most hits filed as inhibitors; AID 686978, 2013; DT40 Tdp1-/- hTDP1 cells, no CPT, ATP luminescence, 48 h; 15% of 420,000 active; note: potency is the fitted concentration of half-maximal effect; nearly all actives have a fitted effect of over 55% in size
#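 Seeded 400 DT40-hTDP1 cells/well (vehicle DMSO, no 20 nM CPT); pinned compounds; ≥48 hr at 37 °C; CellTiter-Glo luminescence as viability measure.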
# HT1080 IDH1KD tx: kills HT-1080 cells with IDH1 knockdown | HT-1080 IDH1 knockdown viability, ATP luminescence, 48 h | Potency, µM (top dose mostly 46.1 µM), without a hit: top-dose activity, negative = toxicity, most hits filed as cytotoxic | 2% of 360,000 active | AID 686971;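 note: potency is the fitted concentration of half-maximal effect; 0% = DMSO wells and -100% = cell-free medium wells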
#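 Assay cells: HT-1080 with IDH1 knockdown, 750 per well, RPMI/5% FBS. Exposure: 48 h at 37 °C following 2 h pre-incubation. Read: CellTiter-Glo luminescence; fitted concentration-response, curve class assigned.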
# IL1B secr inh: blocks inflammasome-driven IL-1 beta release. 4.7% of 360,000 active. activity change, % at 57.5 µM. THP-1 LPS/ATP IL-1B secretion, AlphaLISA, 16 h; hits give low values. AID 743279; in the data active = activity change below about -50%; inconclusive = mostly about -30% to -49%
#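 Secreted IL-1B measured by AlphaLISA bead assay after 16 h compound exposure of THP-1 cells; compounds (final up to 57.5 uM) added 1 h before LPS (250 ng/mL) and ATP (1.25 mM) stimulation; lower signal means less secretion.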
# DT40 TDP1 CPT: DT40-hTDP1 cell growth loss with CPT; chicken DT40 Tdp1-/-;hTDP1 cells + 20 nM CPT, ATP luminescence, 48 h; Potency, µM (doses to about 46.2 µM), inactives show top-dose activity change, negative = growth inhibition, hits mostly inhibitors; 12% of 420,000 active; AID 686979; note: potency is the fitted concentration of half-maximal effect; nearly all actives have a fitted effect of over 55% in size
#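 Chicken DT40 Tdp1-/- cells complemented with human TDP1, 400 cells/well, exposed to compounds plus 20 nM camptothecin for at least 48 h at 37 C; viability read as ATP content by CellTiter-Glo luminescence.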
# 12-LOX inh: ALOX12 (human) lipoxygenase inhibition; Potency, µM (top dose mostly 108 µM), for inactives: at the highest dose activity change, negative = inhibition, most hits filed as inhibitors; AID 1671190; P18054; purified 12hLO, xylenol orange hydroperoxide absorbance; 1.1% of 580,000 active; note: potency is the fitted concentration of half-maximal effect
# Target sequence (P18054 whole entry, looked up): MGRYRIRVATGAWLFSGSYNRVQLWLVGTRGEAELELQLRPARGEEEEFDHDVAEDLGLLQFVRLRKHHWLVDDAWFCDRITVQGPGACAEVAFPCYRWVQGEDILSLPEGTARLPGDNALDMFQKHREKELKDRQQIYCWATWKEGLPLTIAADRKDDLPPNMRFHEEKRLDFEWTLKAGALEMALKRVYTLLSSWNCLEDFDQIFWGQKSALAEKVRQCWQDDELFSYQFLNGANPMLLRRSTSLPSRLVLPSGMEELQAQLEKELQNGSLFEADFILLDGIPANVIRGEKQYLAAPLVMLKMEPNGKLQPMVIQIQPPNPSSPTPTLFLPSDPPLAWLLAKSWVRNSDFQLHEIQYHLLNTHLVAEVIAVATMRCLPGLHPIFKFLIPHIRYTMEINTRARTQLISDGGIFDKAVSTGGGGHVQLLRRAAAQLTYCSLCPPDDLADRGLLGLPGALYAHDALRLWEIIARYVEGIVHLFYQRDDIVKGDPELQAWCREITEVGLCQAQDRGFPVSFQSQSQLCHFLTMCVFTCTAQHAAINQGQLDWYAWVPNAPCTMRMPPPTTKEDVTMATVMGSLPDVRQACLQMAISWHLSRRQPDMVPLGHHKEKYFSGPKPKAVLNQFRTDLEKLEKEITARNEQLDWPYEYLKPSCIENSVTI
#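 Purified human 12hLO (150 nM final) in 25 mM Hepes, 0.01% Triton X-100, pH 7.0 was preincubated 15 min at room temperature with compound. Then 40 uM arachidonic acid was added, 30 min. Hydroperoxide was read by Fe-XO absorbance ratio 573/405 nm.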
# Active calls of the source: *; ? = inconclusive; nt = no result shown; [ ] = another dose, or the depositor's remark. Unless noted, calls come from the whole dose curve; as a rule, active = well fitted curve in the direction sought with a large enough effect; inconclusive = small, poorly fitted or top-dose-only effect, or another doubt; inactive = no such curve, though single readings can be large; an effect the other way counts as inactive or inconclusive. Unless noted, % is set by controls: 0 for no effect and ±100 for the full control effect.
SMILES,HT1080-NT tox,DT40 TDP1 no CPT,HT1080 IDH1KD tx,IL1B secr inh,DT40 TDP1 CPT,12-LOX inh
COc1cccc(NC(=S)/C(=C(\[O-])c2cc(C)n(-c3ccccc3F)c2C)[n+]2ccc(N(C)C)cc2)c1,-13%,12µM*,-24%,-17,21µM*,?
CCOc1ccc(C(=O)NCCc2csc(-c3cccc(F)c3)n2)cc1OCC,nt,?,nt,nt,?,-18%
CCOc1ccc2cc(-c3nnc(Nc4ccccc4F)s3)c(=O)oc2c1,nt,?,nt,nt,?,-25%
CCOc1ccc(CCN2CN(CC)CNC2=S)cc1OCC,-4%,21µM*,1%,14,-18%,-7%
COC(=O)c1sc2nc(CN3CCOCC3)nc(N3CCOCC3)c2c1C,1%,-16%,-2%,0,-13%,-15%
Cc1ccsc1CN(C(=O)c1ccc(F)cc1)C1CCS(=O)(=O)C1 (stereo unspecified),nt,nt,nt,nt,nt,0%
N#CCCn1cc(C(=O)Nc2ccc(F)cc2)c(-c2cccs2)n1,nt,nt,nt,nt,nt,-11%
COc1ccc(C2=Nn3c(nnc3-c3ccco3)SC2)cc1OC,-22%,23µM*,-13%,-16,?,-17%
Cc1cc(NC(=O)COc2cccc(Cl)c2)no1,nt,nt,nt,nt,nt,19%
O=C(Nc1ccccc1O)c1cc(-c2cccnc2)nc2ccccc12,nt,nt,nt,nt,nt,4%
CCC(C)NC(=O)COC(=O)c1cc(C)cc(C)c1 (stereo unspecified),nt,nt,nt,nt,nt,4%
COc1cccc(CNC(=O)Nc2cccc(-c3nnc(Cc4ccc5c(c4)OCO5)o3)c2)c1,nt,nt,nt,nt,nt,-10%
COc1ccccc1-c1cnn2c(NCCc3ccccc3)cc(C)nc12,-5%,?,-6%,?,4%,-8%
C=CCC1(CC=C)CCCN1C(=O)c1ccc2oc(CCCC)nc2c1,-4%,10µM*,-16%,-24,12µM*,-3%
O=C(Cn1ncc2ccccc2c1=O)NC1CCCc2c1[nH]c1ccccc21 (stereo unspecified),nt,nt,nt,nt,nt,28µM*
Cc1ccc(-c2cc(C(=O)NCc3cnn(C)c3C)c3ccccc3n2)cc1C,nt,18µM*,nt,nt,?,0%
Cc1ccc2nc(-c3ccc(C)c(NC(=O)c4ccc([N+](=O)[O-])o4)c3)oc2c1,nt,nt,nt,nt,nt,-1%
COCCN1CCCC2(CCN(C(=O)CN3C(=O)CNC3=O)C2)C1=O (stereo unspecified),nt,nt,nt,nt,nt,0%
CC(=O)c1cc(-c2ccccc2)n(CC(=O)Nc2cccc(C)c2C)c1C,-1%,-2%,1%,10,7%,-14%
COc1ccc(CCN(C(=O)C(F)(F)F)C(C(=O)NC2CCCCC2)c2ccc(C)s2)cc1OC (stereo unspecified),8%,9.2µM*,11%,4,12µM*,-3%
COc1ccc(-c2noc(-c3cc(-c4ccc(F)cc4)n[nH]3)n2)cc1,nt,?,nt,nt,6.5µM*,3%
Cc1ccc(C(=O)NC(=S)NNC(=O)c2ccccc2[N+](=O)[O-])cc1,-9%,?,-17%,0,21µM*,32µM*
COc1cc(/C=C2/C(=O)c3cccc([N+](=O)[O-])c3C2=O)c(Br)cc1O,?,5.2µM*,18µM*,33,6.5µM*,18µM*
CN1C(=O)C(c2ccccc2)CC12CCN(CCC(=O)O)CC2 (stereo unspecified),nt,nt,nt,nt,nt,49%
O=S(=O)(CCS(=O)(=O)c1ccccc1)c1ccccc1,-1%,-18%,?,?,-23%,8%
SMILES,HT1080-NT tox,DT40 TDP1 no CPT,HT1080 IDH1KD tx,IL1B secr inh,DT40 TDP1 CPT,12-LOX inh
O=C(NCCCN1CCN(c2ccccc2)CC1)c1nnc(Cc2ccc(F)cc2)o1,nt,26µM*,nt,nt,?,-17%
O=c1cc(CSc2ccccc2)[nH]c2ccc(F)cc12,nt,16µM*,nt,nt,12µM*,-17%
O=C(COc1cccc(-n2cnnn2)c1)NC1CCCC1,nt,nt,nt,nt,nt,12%
CCc1nc2c(OCCOC)cccn2c1N(C)C(=O)c1ccc(C)cc1,27%,-4%,12%,6,-3%,?
C=C(C)COc1ccc2c(C)c(CCC(=O)NC3CC3)c(=O)oc2c1,1%,?,-5%,-11,18µM*,-1%
CNc1c(NC(=O)c2ccc(Cl)cc2)c(=O)oc2ccccc12,nt,nt,nt,nt,nt,59%
O=C(/C=C/c1cccc(O)c1)c1ccsc1,nt,nt,nt,nt,nt,-27%
COC(=O)C1(CC2CC(c3ccccc3)=NO2)CCN(C(=O)OC(C)(C)C)CC1 (stereo unspecified),-5%,21µM*,-2%,-9,?,-26%
CCc1nc2ccc(C(=O)Nc3ccc(OC)c(OC)c3)cn2c1N(C)C(=O)Cc1ccccc1,9%,-3%,15%,-3,15%,3%
Cc1cccc(Nc2nc(-c3ccc(O)c(O)c3)cs2)n1,?,1.6µM*,?,-4,2.1µM*,28µM*
COc1cc(Br)c(C(C)NC(=O)c2cccc(Br)c2)cc1OC (stereo unspecified),-25%,23µM*,?,-2,26µM*,?
CCCC1CCC(c2ccc(C(=O)NN)cc2)CC1 (stereo unspecified),-24%,29µM*,-19%,26,29µM*,-19%
O=C(Nc1cccc2cccnc12)c1cccc(S(=O)(=O)N2CCN(c3ccc(F)cc3)CC2)c1,nt,nt,nt,nt,nt,-3%
